Among the data in PubChem BioAssay (Tox21) are Potency values, retold here.

Inconclusive results are not listed. Entries that show only a call come without a potency. The source made the active and inactive calls. Calls come from the whole dose curve; as a rule, active = well fitted curve in the direction sought with a large enough effect in the repeat runs; inconclusive = weak or mixed curves; inactive = no such curve, though single readings can be large; an effect the other way counts as inactive or inconclusive.
Potency is the fitted concentration of half-maximal effect.

The nature of the first assay: qHTS RealTime-Glo MT Cell Viability Assay in HepG2 cells - 32 hour (AID 1224877). Note: nearly all actives have a fitted effect of over 55% in size. Conditions: RealTime-Glo luminescence; series mostly up to 76.8 µM. The method, boiled down: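 Viability was tracked continuously by NanoLuc luminescence from prosubstrate reduced by living HepG2 cells, at successive time points over 40 h of compound exposure. Cells with reagent were preincubated 5 h at 37 °C before compound addition.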
On to `CC1=NC(C)OC1C` (configuration not stated), for which the Potency entry was “inactive”.

In the case of `CCCC(c1cc(C(C)(C)C)c(O)cc1C)c1cc(C(C)(C)C)c(O)cc1C`, the Potency is 35.1 µM (active).

Turning to `CCCCCCCCn1sc(Cl)c(Cl)c1=O`, the Potency is 5.49 µM (active).

Regarding `CSc1ccc(/C=C2/C(C)=C(CC(=O)O)c3cc(F)ccc32)cc1`, the Potency result is “inactive”.

With `C/C=C(\C)C(=O)OCc1ccccc1`, the Potency result is “inactive”.

With `CCOC(=O)O[C@H](C)OC(=O)c1ccc2c(c1)cc(C(=O)NC1CCN(C(C)C)CC1)n2Cc1cc(-c2ccc(Cl)s2)on1`, the Potency is 10.2 µM (active).

`O=c1[nH]cnc2nc[nH]c12`: the Potency entry is “inactive”.

For `C[C@]12CCC(=O)C=C1CC[C@@H]1[C@@H]2[C@@H](O)C[C@@]2(C)[C@H]1CC[C@]2(O)C(=O)COC(=O)CCC(=O)O`, the Potency result is “inactive”.

With `NC(=O)CC[C@@H]1NC(=O)[C@H](Cc2ccccc2)NC(=O)[C@H](Cc2ccc(O)cc2)NC(=O)CCSSC[C@@H](C(=O)N2CCC[C@H]2C(=O)N[C@@H](CCCN=C(N)N)C(=O)NCC(N)=O)NC(=O)[C@H](CC(N)=O)NC1=O`, the Potency result was “inactive”.

On to `COC(=O)C1=C(C)NC(C)=C(C(=O)OCC(C)C)C1c1ccccc1[N+](=O)[O-]` (configuration not stated), for which the Potency is 49 µM (active).

With `[Cl][Au]([Cl])[Cl]`, the Potency was 9.77 µM (active).

On to `OCCCCCCCCCCCCBr`, for which the Potency result was “inactive”.

`CC(C)=CCOc1ccc(/C=C/C(=O)c2ccc(OCC=C(C)C)cc2OCC(=O)O)cc1`: the Potency result was “inactive”.

Take `CSc1ccc(C(=O)c2[nH]c(=O)[nH]c2C)cc1`: the Potency entry is “inactive”.

Regarding `CC(C)(C)c1ccc(C(=O)CCCN2CCC(OC(c3ccccc3)c3ccccc3)CC2)cc1`, the Potency was 19 µM (active).

For the compound `CCC(C)Nc1ccc(NC(C)CC)cc1` (configuration not stated), the Potency is 17.7 µM (active).

In the case of `O=[N+]([O-])c1ccccc1Nc1ccccc1`, the Potency entry is “inactive”.

With `Clc1ccc2nsnc2c1NC1=NCCN1`, the Potency result is “inactive”.

`CCCCc1oc2ccc(NS(C)(=O)=O)cc2c1C(=O)c1ccc(OCCCN(CCCC)CCCC)cc1`: the Potency was 9.52 µM (active).

In the case of `NNC(=O)c1cccc(C(=O)NN)c1`, the Potency entry was “inactive”.

As to `CCCCCCCCCCCCCCCS(=O)(=O)Oc1ccccc1`, the Potency result was “inactive”.

For `CCC(C)(C)C1CCCCC1OC(C)=O` (configuration not stated), the Potency entry is “inactive”.

In the case of `CCCCCCC[N+](CC)(CC)CCCCc1ccc(Cl)cc1`, the Potency was 23.9 µM (active).

As for `CCCCCOC(=O)CCCC`, the Potency entry was “inactive”.

As for `OCCN(CCO)c1nc(N2CCCCC2)c2nc(N(CCO)CCO)nc(N3CCCCC3)c2n1`, the Potency entry was “inactive”.

Consider `Cc1cccc(S(=O)(=O)O)c1C`, for which the Potency result is “inactive”.

`COc1cc(/C=C/C(=O)O[C@H]2CC[C@]34C[C@]35CC[C@]3(C)[C@@H]([C@H](C)CCC=C(C)C)CC[C@@]3(C)[C@@H]5CC[C@H]4C2(C)C)ccc1O`: the Potency entry was “inactive”.

In the case of `CCCCCCCCCCn1cc[n+](CCCCCCCCCC)c1C`, the Potency is 19.5 µM (active).

`Clc1ccc(C(Cn2ccnc2)OCc2ccc(Sc3ccccc3)cc2)c(Cl)c1` (configuration not stated): the Potency result is “inactive”.

Turning to `Cc1cc(N)c(S(=O)(=O)O)cc1Cl`, the Potency result was “inactive”.

For the compound `CC(C)(C)c1ccc(C(=O)O)cc1`, the Potency entry was “inactive”.

Consider `CCCCCCCCCCC=O`, for which the Potency result is “inactive”.

Take `CC(C)C(C)(C)C(C)(C)C(C)(C)S`: the Potency entry was “inactive”.

With `Oc1cccc2cc3cccc(O)c3c(O)c12`, the Potency entry was “inactive”.

With `CC(=O)OCC(C)OC(C)=O` (configuration not stated), the Potency entry was “inactive”.

Take `c1ccc(CSCc2ccccc2)cc1`: the Potency entry is “inactive”.

The next assay in a line: A CellTox Green Cytotoxicity Assay to monitor cytotoxicity in HepG2 cells - 24 hour (AID 1224878). Note: nearly all actives have a fitted effect of over 45% in size. Conditions: CellTox Green fluorescence; series mostly up to 76.8 µM. The method, boiled down:
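HepG2 cells, 600/well, preincubated 5 h with CellTox Green dye, then exposed to Tox21 compounds in DMSO at 37 C for up to 40 h. Dead-cell DNA fluorescence read at the indicated time point.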
For `CC1=NC(C)OC1C` (configuration not stated), the Potency result is “inactive”.

Regarding `CCCC(c1cc(C(C)(C)C)c(O)cc1C)c1cc(C(C)(C)C)c(O)cc1C`, the Potency is 39.4 µM (active).

For `CCCCCCCCn1sc(Cl)c(Cl)c1=O`, the Potency is 11 µM (active).

Regarding `CSc1ccc(/C=C2/C(C)=C(CC(=O)O)c3cc(F)ccc32)cc1`, the Potency result was “inactive”.

Regarding `C/C=C(\C)C(=O)OCc1ccccc1`, the Potency result was “inactive”.

Turning to `CCOC(=O)O[C@H](C)OC(=O)c1ccc2c(c1)cc(C(=O)NC1CCN(C(C)C)CC1)n2Cc1cc(-c2ccc(Cl)s2)on1`, the Potency is 11.5 µM (active).

For `O=c1[nH]cnc2nc[nH]c12`, the Potency entry is “inactive”.

For `C[C@]12CCC(=O)C=C1CC[C@@H]1[C@@H]2[C@@H](O)C[C@@]2(C)[C@H]1CC[C@]2(O)C(=O)COC(=O)CCC(=O)O`, the Potency entry is “inactive”.

`NC(=O)CC[C@@H]1NC(=O)[C@H](Cc2ccccc2)NC(=O)[C@H](Cc2ccc(O)cc2)NC(=O)CCSSC[C@@H](C(=O)N2CCC[C@H]2C(=O)N[C@@H](CCCN=C(N)N)C(=O)NCC(N)=O)NC(=O)[C@H](CC(N)=O)NC1=O`: the Potency entry is “inactive”.

Turning to `COC(=O)C1=C(C)NC(C)=C(C(=O)OCC(C)C)C1c1ccccc1[N+](=O)[O-]` (configuration not stated), the Potency result is “inactive”.

As for `[Cl][Au]([Cl])[Cl]`, the Potency was 13.8 µM (active).

Take `OCCCCCCCCCCCCBr`: the Potency result was “inactive”.

For `CC(C)=CCOc1ccc(/C=C/C(=O)c2ccc(OCC=C(C)C)cc2OCC(=O)O)cc1`, the Potency result is “inactive”.

For the compound `CSc1ccc(C(=O)c2[nH]c(=O)[nH]c2C)cc1`, the Potency result was “inactive”.

For the compound `CC(C)(C)c1ccc(C(=O)CCCN2CCC(OC(c3ccccc3)c3ccccc3)CC2)cc1`, the Potency is 23.9 µM (active).

On to `CCC(C)Nc1ccc(NC(C)CC)cc1` (configuration not stated), for which the Potency was 22.3 µM (active).

Take `O=[N+]([O-])c1ccccc1Nc1ccccc1`: the Potency result was “inactive”.

As to `Clc1ccc2nsnc2c1NC1=NCCN1`, the Potency result was “inactive”.

In the case of `CCCCc1oc2ccc(NS(C)(=O)=O)cc2c1C(=O)c1ccc(OCCCN(CCCC)CCCC)cc1`, the Potency was 19 µM (active).

In the case of `NNC(=O)c1cccc(C(=O)NN)c1`, the Potency result is “inactive”.

In the case of `CCCCCCCCCCCCCCCS(=O)(=O)Oc1ccccc1`, the Potency entry was “inactive”.

For the compound `CCC(C)(C)C1CCCCC1OC(C)=O` (configuration not stated), the Potency result is “inactive”.

Consider `CCCCCCC[N+](CC)(CC)CCCCc1ccc(Cl)cc1`, for which the Potency is 26.8 µM (active).

As for `CCCCCOC(=O)CCCC`, the Potency result is “inactive”.

As for `OCCN(CCO)c1nc(N2CCCCC2)c2nc(N(CCO)CCO)nc(N3CCCCC3)c2n1`, the Potency is 23.9 µM (active).

As for `Cc1cccc(S(=O)(=O)O)c1C`, the Potency result is “inactive”.

As for `COc1cc(/C=C/C(=O)O[C@H]2CC[C@]34C[C@]35CC[C@]3(C)[C@@H]([C@H](C)CCC=C(C)C)CC[C@@]3(C)[C@@H]5CC[C@H]4C2(C)C)ccc1O`, the Potency result was “inactive”.

For `CCCCCCCCCCn1cc[n+](CCCCCCCCCC)c1C`, the Potency is 17.4 µM (active).

As for `Clc1ccc(C(Cn2ccnc2)OCc2ccc(Sc3ccccc3)cc2)c(Cl)c1` (configuration not stated), the Potency result is “inactive”.

Turning to `Cc1cc(N)c(S(=O)(=O)O)cc1Cl`, the Potency result is “inactive”.

With `CC(C)(C)c1ccc(C(=O)O)cc1`, the Potency result was “inactive”.

In the case of `CCCCCCCCCCC=O`, the Potency entry was “inactive”.

For `CC(C)C(C)(C)C(C)(C)C(C)(C)S`, the Potency result was “inactive”.

As for `Oc1cccc2cc3cccc(O)c3c(O)c12`, the Potency result is “inactive”.

With `CC(=O)OCC(C)OC(C)=O` (configuration not stated), the Potency entry is “inactive”.

As for `c1ccc(CSCc2ccccc2)cc1`, the Potency result was “inactive”.
